Measurements taken from PubChem BioAssay AID686978 (National Center for Advancing Translational Sciences (NCATS), 2013).
Among all 420,000 compounds or so, about 64,000 (15%) were called active. Roughly 27% stayed inconclusive and do not appear here. These entries were drawn from the full list. A number with no mark means an inactive call. Calls come from the whole dose curve; as a rule, active = well fitted inhibition curve with a large enough effect; inconclusive = small, poorly fitted or top-dose-only effect; inactive = flat fitted curve, though single readings scatter.
% is set by controls: 0 for no effect and ±100 for the full control effect; potency is the fitted concentration of half-maximal effect.

Test: qHTS for Inhibitors of human tyrosyl-DNA phosphodiesterase 1 (TDP1): qHTS in cells in absence of CPT; note: nearly all actives have a fitted effect of over 55% in size
Conditions: DT40 Tdp1-/- hTDP1 cells, no CPT, ATP luminescence, 48 h; activity change, negative = growth inhibition: at 46.2 µM (top of the series)
In short: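 Compound effects on proliferation are scored in DT40 Tdp1-/-;hTDP1 cells in the absence of CPT. ATP levels (CellTiter-Glo luminescence) are recorded after a ≥48 hr, 37 °C incubation.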
In the case of `O=c1onc(-c2c(F)cccc2F)n1-c1ccccc1Cl`, the “activity change, negative = growth inhibition” value is reported as 16.1%. For `O=C(NCc1ccccc1)C1CCN(C(=O)Cc2ccccc2)CC1`, the “activity change, negative = growth inhibition” value was -10.3%. For `CN(C)c1ccnc2sc(C(=O)c3ccccc3)c(N)c12`, the “activity change, negative = growth inhibition” value was -0.214%. In the case of `Cc1ccc(-c2cc(N)on2)cc1`, the “activity change, negative = growth inhibition” value is reported as -6.95%. For `Cc1ccc(CNS(=O)(=O)c2ccc(-c3cc(C(F)(F)F)on3)s2)cc1`, the “activity change, negative = growth inhibition” value was -19.5%. In the case of `COC(=O)c1ccc(COc2ccc(C#N)cc2)o1`, the “activity change, negative = growth inhibition” value is reported as 3.16%. For `CCC(=O)Nc1nnc(S(=O)(=O)N2CCCc3ccccc32)s1`, the “activity change, negative = growth inhibition” value was -17.1%. In the case of `COc1ccc(S(=O)(=O)N2CCOC2CNC(=O)C(=O)NCc2ccncc2)cc1OC` (configuration not stated), the “activity change, negative = growth inhibition” value is reported as -2.25%. For `Cc1ccc2cc(CCNC(=O)c3c(-c4ccccc4Cl)noc3C)c(=O)[nH]c2c1`, the Potency was 18.4 µM (active). With `CCOC(=O)NC(=O)C(=CNc1cccc(OC)c1)C(=O)NC(=O)OCC` the “activity change, negative = growth inhibition” value was -8.39%. In the case of `CC(C)(C)c1ccc(SCCc2ccncc2)cc1`, the Potency is reported as 16.4 µM (active). In the case of `COc1ccc(/C=N/Nc2cc(N3CCOCC3)nc(C)n2)c(OC)c1`, the Potency is reported as 20.6 µM (active). In the case of `COc1ccccc1/C=C/C(=O)NC(=S)N1CCOCC1`, the “activity change, negative = growth inhibition” value is reported as -12.6%. For `CN1/C(=c2/s/c(=C3/C(=O)N(c4ccccc4)NC3=Nc3ccccc3)n(C)c2=O)C(C)(C)c2ccccc21`, the Potency was 11.6 µM (active). With `Cn1c(C(=O)NCCCN2CCCCC2)cc2sccc21` the “activity change, negative = growth inhibition” value was -27.6%. For `O=c1[nH]c(NCCO)nnc1Cc1ccc(Cl)cc1`, the “activity change, negative = growth inhibition” value was -10.1%. In the case of `O=C(NCc1ccccc1)C(=O)NCC(c1ccco1)S(=O)(=O)c1ccc(Cl)cc1` (configuration not stated), the Potency is reported as 18.4 µM (active). With `CCn1c(N)c(Br)c(=O)[nH]c1=O` the “activity change, negative = growth inhibition” value was 0.126%. For `O=C(COC(=O)c1ccc2c(c1)OCCO2)NCc1ccccc1`, the “activity change, negative = growth inhibition” value was -27%. In the case of `CC(C)N(Cc1nnc(-c2ccc(Cl)cc2)o1)C(=O)C1=COCCO1`, the “activity change, negative = growth inhibition” value is reported as -48.1%. For `CCOc1cc(CN2CCN(C(=O)CC(C)C)CC2)ccc1OC`, the “activity change, negative = growth inhibition” value was -28.3%. For `CCOC(=O)CC1C(=O)NCCN1C(=O)COc1ccc(Br)cc1C` (configuration not stated), the “activity change, negative = growth inhibition” value was -1.36%. For `COc1ccc(CN2C(=O)C(NC(=O)c3cccc(C)c3)(C(F)(F)F)N=C2c2ccccc2)cc1` (configuration not stated), the Potency was 20.6 µM (active). For `O=C1OC(NC(=O)c2ccccc2)C(N2CCOCC2)=C1Cl` (configuration not stated), the “activity change, negative = growth inhibition” value was -16.7%. In the case of `O=C(NN1C(=O)C2C3C=CC(O3)C2C1=O)c1ccccc1` (configuration not stated), the “activity change, negative = growth inhibition” value is reported as 6.73%. With `CNc1nccc(-c2ccc(Cl)cc2)c1C#N` the “activity change, negative = growth inhibition” value was -11.7%. With `Oc1cc(O)c2c(c1)OC(c1ccc(O)c(O)c1)C(O)C2` (configuration not stated) the “activity change, negative = growth inhibition” value was -6.57%. In the case of `CC1CCN(S(=O)(=O)c2ccc(S(=O)(=O)NCc3cccnc3)cc2)CC1`, the “activity change, negative = growth inhibition” value is reported as -16.9%. With `COc1ccc(OC)c(NC(=O)c2ccc3c(c2)CCN3S(C)(=O)=O)c1` the “activity change, negative = growth inhibition” value was -24.1%. With `CNc1cnc(-c2cc(OC)c(OC)c(OC)c2)cn1` the “activity change, negative = growth inhibition” value was 10.9%. In the case of `CN1C(=O)c2ccc(C(=O)Nc3ccc(Br)cn3)cc2C1=O`, the “activity change, negative = growth inhibition” value is reported as 12.5%. For `Cc1nn(-c2ccccc2)c(NC(=O)c2cccs2)c(-c2ccc(Cl)cc2)c1=O`, the “activity change, negative = growth inhibition” value was -7.27%. For `O=C(COC(=O)c1cc2c(s1)CCCC2)NCc1ccccc1Cl`, the “activity change, negative = growth inhibition” value was -5.8%. With `Nc1nc(SC23CC4CC(CC(C4)C2)C3)ns1` the “activity change, negative = growth inhibition” value was -6.92%. In the case of `O=C(Cn1ccc(=O)[nH]c1=O)Nc1ccc(C(=O)O)c(O)c1`, the “activity change, negative = growth inhibition” value is reported as -0.311%. In the case of `O=S(=O)(NCCSc1ccccn1)c1ccc(Cl)cc1`, the “activity change, negative = growth inhibition” value is reported as -8.5%. For `O=C(Nn1cnnc1)c1cc(Cl)ccc1Cl`, the “activity change, negative = growth inhibition” value was -10.9%. In the case of `Cn1c(C(=O)O)ccc1S(=O)(=O)N(Cc1ccccc1)Cc1ccccc1`, the “activity change, negative = growth inhibition” value is reported as 1.26%. With `CCC(CC)c1nnc(NC(=O)/C=C/c2ccco2)s1` the “activity change, negative = growth inhibition” value was -3.52%. In the case of `O=C(/C=C/c1ccco1)NC(=S)Nc1ccccc1Br`, the “activity change, negative = growth inhibition” value is reported as -12.9%. With `Cc1cccc(N2CCN(C(=O)c3ccc(Nc4nc5ccccc5n5nnnc45)cc3)CC2)c1C` the “activity change, negative = growth inhibition” value was -10.5%. With `Cc1nnnn1/C(=C\c1ccccc1)C(=O)OCC(=O)N1CC2(C)CC1CC(C)(C)C2` (configuration not stated) the Potency was 14.6 µM (active). With `COc1ccccc1C(=O)N[C@@H]1c2ccccc2C2(CCN(C(=O)c3csnn3)CC2)[C@H]1OC` the “activity change, negative = growth inhibition” value was -9.12%. With `COC(=O)c1ccccc1SC1CC(=O)N(c2cccc(C)c2)C1=O` (configuration not stated) the Potency was 8.2 µM (active). In the case of `CC(=O)Nc1c2c(nn1-c1cccc(C)c1)CSC2`, the “activity change, negative = growth inhibition” value is reported as 7.88%. With `CSc1ccc(CN2CCC2(C)C(=O)Nc2ccc(C)c(O)c2)cc1` (configuration not stated) the Potency was 18.4 µM (active). For `O=C(CSc1ccc(-c2ccco2)nn1)Nc1cccc(F)c1`, the Potency was 20.6 µM (active). For `CCCCOc1ccc(C(C)(O)CCN2CCOCC2)cc1` (configuration not stated), the “activity change, negative = growth inhibition” value was -21.9%. With `CCCCc1ccc(S(N)(=O)=O)cc1` the “activity change, negative = growth inhibition” value was 4.03%. Compound `Cc1csc(-c2coc3cc(O[C@@H]4O[C@H](CO)[C@@H](O)[C@@H](O)[C@H]4O)ccc3c2=O)n1` has an activity change, negative = growth inhibition of 1.27% [at 9.04 µM]. In the case of `Cc1ccccc1C(=O)N1CCC(C(=O)Nc2ccc(S(=O)(=O)N(C)C(C)C)cc2)CC1`, the Potency is reported as 20.6 µM (active). For `CCOC(=O)N1CCC(NC(=O)COc2cc(=O)n(C)c3ccccc23)CC1`, the “activity change, negative = growth inhibition” value was -4.89%. For `COc1ccc(N2CCN(C(=O)CN3C(=O)COc4ccccc43)CC2)cc1`, the “activity change, negative = growth inhibition” value was -18.9%. In the case of `O=C(NNC(=O)c1ccc(Cl)cc1Cl)c1cccs1`, the “activity change, negative = growth inhibition” value is reported as -6.88%. With `COc1cccc(-c2ccc(C#N)c(SCC(=O)NCCc3ccc(Cl)cc3)n2)c1` the “activity change, negative = growth inhibition” value was -8.31%. For `Cc1ccc(Cc2c(C)nc3nc(SCC(=O)NCCN4CCOCC4)nn3c2C)cc1`, the “activity change, negative = growth inhibition” value was 3.36%. With `Cc1ccccc1NC(=O)c1cnn(-c2ccccc2)c1NC(=O)c1ccco1` the “activity change, negative = growth inhibition” value was -7.32%.
